Source: PubChem
The list is not random: actives were taken first. Their share in the collection is about 4.2%.
CCHF vOTU inh = CCHFV vOTU protease inhibitors, primary screen, biochemical, Pep-AMC substrate, fluorescence. AID 651958, 2012. 0.55% of 370,000 active. inhibition, % at 11.5 µM. Crimean-Congo hemorrhagic fever virus L polyprotein viral ovarian tumor (vOTU) protease …
RecA intein inh = Mtb RecA intein splicing inhibitors, primary screen, biochemical, fluorescence, HTS; Protein RecA (Mycobacterium tuberculosis (strain ATCC 25618 / H37Rv)), P9WHJ3; cell-free RecA intein splicing; inhibition, % (test concentration not listed); 0.75% of 290,000 active; in the data active means inhibition above about 30%
Target sequence (P9WHJ3 whole entry, looked up): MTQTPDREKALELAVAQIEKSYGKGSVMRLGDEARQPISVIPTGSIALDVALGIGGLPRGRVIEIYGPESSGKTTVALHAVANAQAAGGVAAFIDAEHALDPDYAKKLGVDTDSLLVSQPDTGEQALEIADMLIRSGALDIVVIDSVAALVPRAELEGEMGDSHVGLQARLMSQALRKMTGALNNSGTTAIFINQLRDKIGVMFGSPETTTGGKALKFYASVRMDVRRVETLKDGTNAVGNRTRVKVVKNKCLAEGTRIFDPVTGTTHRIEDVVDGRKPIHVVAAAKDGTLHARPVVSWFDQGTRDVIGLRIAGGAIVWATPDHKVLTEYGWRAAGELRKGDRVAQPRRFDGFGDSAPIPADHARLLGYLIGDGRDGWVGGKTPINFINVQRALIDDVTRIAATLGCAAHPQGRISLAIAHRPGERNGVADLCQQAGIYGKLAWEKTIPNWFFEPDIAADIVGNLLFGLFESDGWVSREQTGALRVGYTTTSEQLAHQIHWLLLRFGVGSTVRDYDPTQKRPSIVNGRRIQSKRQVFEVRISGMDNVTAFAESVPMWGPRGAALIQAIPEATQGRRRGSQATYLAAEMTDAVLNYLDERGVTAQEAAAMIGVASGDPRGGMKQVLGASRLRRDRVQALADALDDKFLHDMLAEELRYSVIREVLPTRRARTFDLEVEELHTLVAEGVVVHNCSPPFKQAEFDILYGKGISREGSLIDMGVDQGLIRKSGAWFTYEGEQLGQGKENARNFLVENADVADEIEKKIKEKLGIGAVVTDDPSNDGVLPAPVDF
Mtb FBA inh = Mtb FBA enzyme inhibitors, primary screen, biochemical, fluorescence, strain H37Rv | purified M. tuberculosis FBA, fluorescence read-out | inhibition, % at 1 µM | 2.3% of 360,000 active | AID 588726, 2011; in the data active means inhibition above about 27%
GDH-TPI counter-1 = GDH-TPI coupling enzyme inhibitors, primary screen, artefact control for M. tuberculosis FBA inhibitor project, biochemical, absorbance, full deck. GDH-TPI coupled enzyme counterscreen, NADH absorbance. inhibition, % at 4.8 µM. 1.2% of 360,000 active
Mtb bLac sens = beta-lactam sensitization of Mtb H37Rv, H37Rv; inhibition, % at 25 µM; M. tuberculosis H37Rv growth with meropenem, percent inhibition; 0.27% of 330,000 active; AID 434955, 2010; call rule not given here;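 further: growth measured after seven days incubation then overnight dye step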
Mtb FBA confirm = M. tuberculosis aldolase blockers, biochemical, fluorescence, strain H37Rv, confirmation; AID 651616, 2012; inhibition, % at 1 µM; purified M. tuberculosis FBA, fluorescence read-out; 78% of 5,600 active; shares compounds with Mtb FBA inh; in the data active means inhibition above about 27%
GDH-TPI counter-2 = GDH-TPI coupling enzyme inhibitors, artefact control for M. tuberculosis FBA inhibitor project, biochemical, fluorescence, high throughput; inhibition, % at 1 µM; GDH-TPI coupled enzyme counterscreen; shares compounds with Mtb FBA inh; 81% of 5,600 active; AID 652141, 2013; in the data active means inhibition above about 10%
Numbers stand for hits. Unless noted, no stated cut-off is given here; in the data, active means inhibition above about 30%; inactive means the rest.

For Cc1nn(CC(=O)Nc2ccc3c(c2)nc2n3CCN(C3CCCCC3)C2)c(=O)c2ccccc12 the results were CCHF vOTU inh inactive, RecA intein inh inactive, Mtb FBA inh 51, GDH-TPI counter-1 inactive, Mtb bLac sens inactive, Mtb FBA confirm 130 and GDH-TPI counter-2 101.
Screening CCOc1ccc(-c2cc(C(=O)N3CCN(C)CC3)c3ccccc3n2)cc1 returned CCHF vOTU inh inactive, RecA intein inh inactive, Mtb FBA inh 92, GDH-TPI counter-1 inactive, Mtb bLac sens inactive, Mtb FBA confirm inactive and GDH-TPI counter-2 inactive.
`CNc1ccccc1C(=O)OCC(=O)N(CCOC)c1c(N)n(CC(C)C)c(=O)[nH]c1=O` gave CCHF vOTU inh inactive, RecA intein inh inactive, Mtb FBA inh 92.4, GDH-TPI counter-1 inactive, Mtb bLac sens inactive, Mtb FBA confirm active and GDH-TPI counter-2 active.
`c1coc(-c2nnc(-c3ccc4c(c3)OCO4)o2)c1` gave CCHF vOTU inh inactive and RecA intein inh inactive.
CCN1C(=O)/C(=C/c2ccc(N3CCCC3)cc2)NC1=S was read as CCHF vOTU inh inactive, RecA intein inh inactive, Mtb FBA inh inactive, GDH-TPI counter-1 inactive and Mtb bLac sens inactive.
For COc1ccc2nc(-c3ccccc3)cc(C(=O)OCC(=O)N3CC(C)OC(C)C3)c2c1 (stereo unspecified) the results were CCHF vOTU inh inactive, Mtb FBA inh 110.4, GDH-TPI counter-1 inactive, Mtb bLac sens inactive, Mtb FBA confirm 38.1 and GDH-TPI counter-2 29.8.
Screening CC1Oc2ccccc2C=C1/C=N/NC(=O)c1ccccc1 (stereo unspecified) returned CCHF vOTU inh inactive, RecA intein inh inactive, Mtb FBA inh inactive, GDH-TPI counter-1 inactive and Mtb bLac sens inactive.
`Cc1ccc(OCC(=O)N/N=C\c2ccc(-c3cccc(C(=O)O)c3)o2)c(C)c1` gave CCHF vOTU inh inactive, RecA intein inh inactive, Mtb FBA inh inactive, GDH-TPI counter-1 inactive and Mtb bLac sens inactive.
For CC1=C(C(=O)Nc2ccccn2)C(c2cn(C)nc2C)C2=C(CCCC2=O)N1 (stereo unspecified) the results were CCHF vOTU inh inactive, Mtb FBA inh 37, GDH-TPI counter-1 inactive, Mtb bLac sens inactive, Mtb FBA confirm active and GDH-TPI counter-2 171.
`COc1ccc(-c2cc3c(=O)n(CC(=O)Nc4ccc(Cl)cc4)nc(C)n3n2)cc1` gave CCHF vOTU inh inactive, RecA intein inh inactive, Mtb FBA inh inactive, GDH-TPI counter-1 inactive and Mtb bLac sens inactive.
For CCC(CC)c1nnc(NC(=O)C2CC(=O)N(C3CCCC3)C2)s1 (stereo unspecified) the results were CCHF vOTU inh inactive, RecA intein inh inactive, Mtb FBA inh inactive, GDH-TPI counter-1 inactive and Mtb bLac sens inactive.
`CCOC(=O)N(NC(=O)C(O)(C(C)C)C(C)C)c1ccccc1` gave CCHF vOTU inh inactive, RecA intein inh inactive, Mtb FBA inh 101, GDH-TPI counter-1 inactive, Mtb bLac sens inactive, Mtb FBA confirm 47 and GDH-TPI counter-2 55.
CC(C)c1nc(Cl)c(C#N)c2c1COC(C)(C)C2 was read as CCHF vOTU inh inactive, RecA intein inh inactive, Mtb FBA inh inactive, GDH-TPI counter-1 inactive and Mtb bLac sens inactive.
`O=C1c2ccccc2NC(c2ccccc2F)N1NS(=O)(=O)c1ccccc1` (stereo unspecified) gave CCHF vOTU inh inactive, RecA intein inh inactive, Mtb FBA inh inactive, GDH-TPI counter-1 inactive and Mtb bLac sens inactive.
For Cc1ccc2nc(-c3ccc(NC(=O)CCS(=O)(=O)c4ccccc4)cc3)sc2c1 the results were CCHF vOTU inh inactive, RecA intein inh inactive, Mtb FBA inh 44, GDH-TPI counter-1 inactive, Mtb bLac sens inactive, Mtb FBA confirm inactive and GDH-TPI counter-2 inactive.
For COC(=O)[C@]12C[C@H](CC(=O)NCC3CCCCC3)C(=O)N(Cc3ccccc3)C1=C[C@H](C(C)C)O[C@@H]2C1CC1 the results were CCHF vOTU inh inactive.
Screening CCCCNC(=O)C[C@H]1C[C@@]2(C(=O)OC)C(=C[C@H](C(C)C)O[C@@H]2C2CC2)N(CCC2=CCCCC2)C1=O returned CCHF vOTU inh inactive.
For CN(Cc1ccccc1F)C(=O)C1CCCN(c2ncccn2)C1 (stereo unspecified) the results were CCHF vOTU inh inactive.
For Cc1cccn2c(=O)c3cc(C(=O)NCCc4ccccc4)c(=N)n(Cc4ccco4)c3nc12 the results were CCHF vOTU inh inactive, Mtb FBA inh 30.2, GDH-TPI counter-1 inactive, Mtb bLac sens inactive, Mtb FBA confirm active and GDH-TPI counter-2 active.
Screening Cc1ccc(NC(=O)/C(=C\c2ccc([N+](=O)[O-])cc2)NC(=O)c2ccccc2)cc1 returned CCHF vOTU inh inactive, RecA intein inh inactive, Mtb FBA inh inactive, GDH-TPI counter-1 inactive and Mtb bLac sens inactive.
CCCN(CCO)Cc1ccc2ccccc2c1 was read as CCHF vOTU inh inactive, RecA intein inh inactive, Mtb FBA inh inactive, GDH-TPI counter-1 inactive and Mtb bLac sens inactive.
Screening CCOC(=O)c1c(C)[nH]c2cc(Br)c(O)cc12 returned CCHF vOTU inh inactive, RecA intein inh inactive, Mtb FBA inh inactive, GDH-TPI counter-1 inactive and Mtb bLac sens inactive.
CNC(=O)/C(C#N)=C/c1c(N2CCCCCC2)nc2c(C)cccn2c1=O was read as CCHF vOTU inh inactive, RecA intein inh inactive, Mtb FBA inh 28, GDH-TPI counter-1 inactive, Mtb bLac sens inactive, Mtb FBA confirm active and GDH-TPI counter-2 184.
`CC(CCN1CCC(C(O)(c2ccccc2)c2ccccc2)CC1)Oc1cccc(F)c1` (stereo unspecified) gave CCHF vOTU inh inactive.
Screening COc1ccc(C2=NO[C@@H]3C(=O)N(c4ccc5c(c4)OCCO5)C(=O)[C@H]23)cc1OC returned CCHF vOTU inh inactive, RecA intein inh inactive, Mtb FBA inh inactive, GDH-TPI counter-1 inactive and Mtb bLac sens inactive.
`COc1ccc2c(c1OC)c(=O)n1c3ccc(OC(C)C(=O)NCCN4CCOCC4)cc3c3ccnc2c31` (stereo unspecified) gave CCHF vOTU inh inactive, RecA intein inh inactive, Mtb FBA inh 91.1, GDH-TPI counter-1 inactive, Mtb bLac sens inactive, Mtb FBA confirm 84.0 and GDH-TPI counter-2 67.7.
COc1cccc2c1cc1c(=O)n(CC(=O)NCCCN3CCN(C)CC3)nc(C)n12 was read as CCHF vOTU inh inactive, RecA intein inh inactive, Mtb FBA inh 101.6, GDH-TPI counter-1 inactive, Mtb bLac sens inactive, Mtb FBA confirm 92.6 and GDH-TPI counter-2 87.9.
CC[C@]12c3[nH]c4cc(-c5ccco5)ccc4c3CCN1C(=O)[C@@H](CC(=O)NCCCOC)C[C@@H]2C(=O)N1CCN(C(=O)C2CC2)CC1 was read as CCHF vOTU inh inactive, Mtb FBA inh inactive and GDH-TPI counter-1 inactive.
N#CCc1ccc(Oc2ncc(C(F)(F)F)cc2Cl)cc1 was read as CCHF vOTU inh inactive, RecA intein inh inactive, Mtb FBA inh 43.7, GDH-TPI counter-1 inactive, Mtb bLac sens inactive, Mtb FBA confirm 122.6 and GDH-TPI counter-2 101.7.
For COc1ccc(S(=O)(=O)Nc2nc3ccccc3nc2Nc2cccc(C(=O)O)c2)cc1 the results were CCHF vOTU inh inactive, RecA intein inh inactive, Mtb FBA inh 32, GDH-TPI counter-1 38, Mtb bLac sens inactive, Mtb FBA confirm active and GDH-TPI counter-2 active.
For CCN(CC)CCN1C(=O)c2ccccc2NC1c1ccc(F)cc1 (stereo unspecified) the results were CCHF vOTU inh inactive, RecA intein inh inactive, Mtb FBA inh 45.0, GDH-TPI counter-1 inactive, Mtb bLac sens inactive, Mtb FBA confirm 129.1 and GDH-TPI counter-2 117.2.
`COC(=O)C1=CN(Cc2ccc(OC)c(OC)c2)C=C(C(=O)OC)C1c1ccc(F)cc1` gave CCHF vOTU inh inactive, Mtb FBA inh 97, GDH-TPI counter-1 inactive, Mtb bLac sens inactive, Mtb FBA confirm active and GDH-TPI counter-2 142.
